Results on 17 compounds are retold here after PubChem BioAssay (NCI).

Some test systems named below: DU-145 prostate; K-562 leukemia; MALME-3M melanoma; MDA-MB-231 breast; RXF 393 renal; SF-268 CNS; SF-295 CNS; SF-539 CNS; UACC-257 melanoma; M14 melanoma.
Holding throughout (test): NCI-60 one-dose screen, 48 h (100 = growth as untreated, 0 = no growth, -100 = all killed)
Common to all, as to settings: 10 µM unless noted

About 83,000 compounds went through this panel and 20% of them were active in at least one assay; those are over-represented in the sample as a whole.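 Step 1: grow cells in 96-well plates. Step 2: add test compound at a single concentration. Step 3: incubate 48 h. Step 4: record percent growth.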 Values without a mark were called inactive. Active and inactive are the calls of the source. How the source made its calls: active means growth percent below 10; inactive means the rest.

On to `Cn1cc(C=O)c2nccnc21`, for which the growth is 118% in the assay with DU-145 prostate; 101% in the assay on K-562 leukemia; 106% in the assay on MALME-3M melanoma; 111% in the assay on MDA-MB-231 breast; 112% with RXF 393 renal; 123% with SF-268 CNS. Besides, the growth in the assay with SF-295 CNS was 101%; in the assay with SF-539 CNS, 108%; in the assay on UACC-257 melanoma, 102%; in the assay on M14 melanoma it was 120%.

For `CC1=C2[C@@H](CC1)[C@]1(C)O[C@@](C(C)C)(C[C@H]1O)[C@H]2OC(=O)C1CC1c1ccccc1` (stereo not given in full), the growth in the assay on DU-145 prostate was 106%; with K-562 leukemia, 84.6%; in the assay with MALME-3M melanoma, 92.2%; in the assay on MDA-MB-231 breast it was 78.2%; in the assay with RXF 393 renal, 99.4%; in the assay with SF-268 CNS it was 86.1%. Besides, the growth in the assay on SF-295 CNS is 92.1%; in the assay with SF-539 CNS, 94.6%; in the assay with UACC-257 melanoma it was 103%; in the assay with M14 melanoma, 90.9%.

`CC(=O)O[C@H](C[C@H](C(C)C)N(C)C(=O)[C@@H](NC(=O)[C@H]1CCCCN1C)C(C)C)c1cccc(C(=O)N[C@@H](Cc2ccccc2)C[C@H](C)C(=O)O)n1`: the growth in the assay with DU-145 prostate is 0.44% (active); with K-562 leukemia it was 7.66% (active); in the assay on MALME-3M melanoma it was 74.3%; in the assay with MDA-MB-231 breast, 11.8%; in the assay with RXF 393 renal, 34.5%; in the assay on SF-268 CNS, 23.1%. For the same compound, the growth in the assay with SF-295 CNS was 5.65% (active); in the assay on SF-539 CNS, -2.97% (active); with UACC-257 melanoma, 48.4%; with M14 melanoma, 1.68% (active).

`O=C(Nc1ccc([N+](=O)[O-])cc1)C(Cl)(Cl)Cl`: the growth with DU-145 prostate is 96.7%; with K-562 leukemia, 98.2%; in the assay on MALME-3M melanoma, 97.6%; in the assay on MDA-MB-231 breast, 95%; in the assay on RXF 393 renal, 116%; with SF-268 CNS, 97.6%. Besides, the growth is 96.9% in the assay on SF-295 CNS, 94.2% with SF-539 CNS, 96.7% with UACC-257 melanoma and 94.1% in the assay with M14 melanoma.

Consider `O=C([O][Hg][c]1ccccc1)c1ccccc1`, for which the growth in the assay with DU-145 prostate was -35.7% (active); in the assay with K-562 leukemia it was -21.4% (active); in the assay on MALME-3M melanoma, -4.96% (active); in the assay with MDA-MB-231 breast it was -53.1% (active); in the assay with RXF 393 renal it was -72.4% (active); in the assay on SF-268 CNS it was -34.9% (active). The growth was 56.8% in the assay on SF-295 CNS, 19.4% with SF-539 CNS, -30% (active) with UACC-257 melanoma and -68.3% (active) with M14 melanoma.

With `CCCCCSC1C2C(=O)C(Br)=CC13CCNc1c(O)c4c5c(c13)=[N+]2CCC=5C=N4` (stereo not given), the growth was -100% (active) in the assay with DU-145 prostate; -32% (active) in the assay with K-562 leukemia; -99.5% (active) in the assay with MALME-3M melanoma; -7.12% (active) in the assay with MDA-MB-231 breast; -28.5% (active) with RXF 393 renal; -51.7% (active) with SF-268 CNS. Also, the growth in the assay on SF-295 CNS is 20.9%; in the assay with SF-539 CNS, -79.6% (active); in the assay on UACC-257 melanoma, -79.6% (active); with M14 melanoma, -92.6% (active).

Turning to `C/C(CC(C)(C)N1CC1)=N\NC(=O)Nc1cccc2ccccc12`, the growth was 68.2% with DU-145 prostate; 78.2% in the assay on K-562 leukemia; 74.5% in the assay on MALME-3M melanoma; 58.3% with MDA-MB-231 breast; 39.2% with RXF 393 renal; 52.9% in the assay with SF-268 CNS. For the same compound, the growth in the assay with SF-295 CNS is 67%; in the assay with SF-539 CNS, 70.3%; in the assay with UACC-257 melanoma, 86.4%; in the assay with M14 melanoma it was 72.8%.

As to `CC12CCC3C(C=CC4=C(N)C(=O)CCC43C)C1CCC2=O` (stereo not given), the growth with DU-145 prostate is 62.4%; with K-562 leukemia, -26.9% (active); in the assay with MALME-3M melanoma it was 70.8%; with MDA-MB-231 breast it was 101%; with RXF 393 renal it was 95.2%; with SF-268 CNS, 89%. The growth in the assay with SF-295 CNS is 105%; with SF-539 CNS it was 82.8%; in the assay with UACC-257 melanoma it was 86.7%; with M14 melanoma, 79.5%.

For the compound `Nc1ccc(Cl)cc1`, the growth in the assay on DU-145 prostate was 102%; in the assay on K-562 leukemia, 100%; with MALME-3M melanoma, 104%; with MDA-MB-231 breast it was 104%; in the assay with RXF 393 renal, 105%; in the assay with SF-268 CNS, 104%. For the same compound, the growth in the assay with SF-295 CNS was 99.2%; with SF-539 CNS, 96.6%; in the assay on UACC-257 melanoma, 86.4%; in the assay on M14 melanoma it was 99.5%.

Turning to `O=C1N[C@@H]2[C@@H](O)[C@@H](O)[C@H](O)C[C@H]2c2cc3c(c(O)c21)OCO3`, the growth was -19.1% (active) with DU-145 prostate; 1.86% (active) with K-562 leukemia; -48.7% (active) in the assay on MALME-3M melanoma; -27.9% (active) with MDA-MB-231 breast; -37.3% (active) in the assay on RXF 393 renal; -4.43% (active) in the assay with SF-268 CNS. Moreover, the growth with SF-295 CNS is -11.5% (active); in the assay with SF-539 CNS, -29.7% (active); with UACC-257 melanoma, -21.8% (active); in the assay with M14 melanoma it was -81.7% (active).

With `COc1ccc(Nc2ccc([N+](=O)[O-])cc2[N+](=O)[O-])cc1CN(CCCl)CCCl`, the growth is 35.8% with DU-145 prostate; 24.4% in the assay on K-562 leukemia; 55.1% in the assay on MALME-3M melanoma; 44.1% in the assay on MDA-MB-231 breast; -1.08% (active) in the assay with RXF 393 renal; 24.9% with SF-268 CNS. Also, the growth in the assay on SF-295 CNS is 37.6%; in the assay on SF-539 CNS, 15.9%; in the assay on UACC-257 melanoma it was 62.9%; in the assay with M14 melanoma, 46.7%.

On to `Clc1ccc(CSC(Cn2ccnc2)c2ccc(Cl)cc2Cl)cc1` (stereo not given), for which the growth in the assay with DU-145 prostate is 68.3%; in the assay with K-562 leukemia it was 10.2%; in the assay on MALME-3M melanoma it was 21%; in the assay on MDA-MB-231 breast it was 64.7%; in the assay with RXF 393 renal, 15.3%; in the assay on SF-268 CNS it was 50.2%. Moreover, the growth in the assay on SF-295 CNS is 10.7%; with SF-539 CNS it was 44.4%; in the assay with UACC-257 melanoma it was 23.1%; in the assay on M14 melanoma, 29.7%.

Consider `C=C1C(=O)O[C@H]2[C@H]1CC/C(COC(=O)C(=O)c1cn(Cc3ccccc3)c3ccccc13)=C\CC[C@@]1(C)O[C@@H]21`, for which the growth was -54.1% (active) in the assay with DU-145 prostate; 5.58% (active) with K-562 leukemia; -41.7% (active) in the assay on MALME-3M melanoma; -57.2% (active) with MDA-MB-231 breast; -90.2% (active) in the assay with RXF 393 renal; -57.5% (active) with SF-268 CNS. In addition, the growth in the assay on SF-295 CNS was 18.8%; in the assay on SF-539 CNS, -51.3% (active); in the assay with UACC-257 melanoma, -65.4% (active); with M14 melanoma, -66% (active).

`C[C@@H]1C[C@@]2(C)[C@@H](CC[C@@H]3[C@@H]2CC[C@]2(C)C(=O)CC[C@@H]32)CC1=O`: the growth with DU-145 prostate was 108%; in the assay with K-562 leukemia it was 93.1%; with MALME-3M melanoma it was 118%; in the assay on MDA-MB-231 breast, 103%; in the assay with RXF 393 renal, 49.7%; with SF-268 CNS, 102%. Also, the growth is 90.7% in the assay on SF-295 CNS, 95% in the assay with SF-539 CNS, 113% in the assay on UACC-257 melanoma and 96.9% with M14 melanoma.

For `CC(C)=CCc1c(O)c(C(=O)CC(C)C)c(O)c2c(-c3ccccc3)cc(=O)oc12`, the growth was 61.9% in the assay on DU-145 prostate; 28% with K-562 leukemia; 56.9% in the assay with MALME-3M melanoma; 5.93% (active) with MDA-MB-231 breast; 74.1% with RXF 393 renal; 52.1% with SF-268 CNS. In addition, the growth in the assay with SF-295 CNS is 43.4%; in the assay with SF-539 CNS, 68.9%; in the assay with UACC-257 melanoma it was 58.1%; in the assay with M14 melanoma, 61%.

Consider `CCCCNC(c1ccc(Cl)cc1)C(O)c1ccc(Cl)cc1` (stereo not given), for which the growth with DU-145 prostate is 37.2%; in the assay with K-562 leukemia, 0.937% (active); in the assay with MALME-3M melanoma it was 39.7%; in the assay with MDA-MB-231 breast, 5.73% (active); in the assay with RXF 393 renal, 58.4%; with SF-268 CNS, 55.9%. Besides, the growth with SF-295 CNS is 41.3%; in the assay on SF-539 CNS, 68.3%; in the assay on UACC-257 melanoma it was 86%; with M14 melanoma it was 25.7%.

On to `CCOP(=O)(Nc1ccc2c(c1)/C(=N/NC(N)=S)c1ccccc1-2)OCC`, for which the growth was 102% in the assay on DU-145 prostate; 103% in the assay with K-562 leukemia; 139% in the assay on MALME-3M melanoma; 59.7% in the assay on MDA-MB-231 breast; 90.1% in the assay with RXF 393 renal; 98% in the assay on SF-268 CNS. Moreover, the growth is 116% with SF-295 CNS, 84.7% in the assay on SF-539 CNS, 113% in the assay with UACC-257 melanoma and 108% in the assay with M14 melanoma.
